Test results as given in the supplement of paper PMC10849652.
Targets with a hit are over-represented here; the source holds about 8,800 in all. About 0.5% of all pairs of compound and target were hits. A number with no mark means an inactive call.

Columns and labels:
Assay in all cases: log2 fold change, soluble protein after heating vs DMSO (PISA); higher = thermal stabilisation; K562 lysate, 10 uM; active = over 0.2 and 3.5 SD of the protein, either way, in both replicates (recomputed)
[1] = compound: Cc1cn(-c2cc(NC(=O)c3ccc(C)c(Nc4nccc(-c5cccnc5)n4)c3)cc(C(F)(F)F)c2)cn1 [nilotinib]
How it was run: (§1)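 Soluble protein was defined as the supernatant remaining after 21,000xg for 90 min, following pooling of heated aliquots and adjustment to 0.5% NP-40 at 4°C. Before that, crude K562 extract at 1 mg/mL protein in PBS pH 7.4 with 1 mM MgCl2 was treated with 10 μM compound for 30 min and heated for 3 min across 48°C-58°C. Quantification used TMTpro 16plex LC-MS/MS with channel sums equalised, and values are log-two fold changes in thermal stability relative to solvent controls from duplicates.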

[2] = compound: Cc1nc(Nc2n[nH]c3c2CN(C(=O)N[C@H](CN(C)C)c2ccccc2)C3(C)C)c2sccc2n1
How it was run: as §1

[3] = compound: Cc1nc(Nc2ncc(C(=O)Nc3c(C)cccc3Cl)s2)cc(N2CCN(CCO)CC2)n1 [dasatinib]
How it was run: as §1

[4] = compound: Cc1ncc(-c2ccnc(Nc3ccc(S(C)(=O)=O)cc3)n2)n1C(C)C
How it was run: as §1

[5] = compound: Cn1cc(-c2ccc3c(c2)CCN3C(=O)Cc2cccc(C(F)(F)F)c2)c2c(N)ncnc21
How it was run: as §1

[6] = compound: Cn1cc(CNCC2CCN(c3ncc(C(=O)NO)cn3)CC2)c2ccccc21 [quisinostat]
How it was run: as §1

[7] = compound: Cn1cncc1[C@@](N)(c1ccc(Cl)cc1)c1ccc2c(c1)c(-c1cccc(Cl)c1)cc(=O)n2C [tipifarnib]
How it was run: as §1

[8] = compound: NC(=O)Nc1cc(-c2cccc(F)c2)sc1C(=O)N[C@H]1CCCNC1
How it was run: as §1

[9] = compound: NC(=O)c1cnc(N[C@@H]2CCCC[C@@H]2N)nc1Nc1cccc(-n2nccn2)c1
How it was run: as §1

[10] = compound: NC1(c2ccc(-c3nc4ccn5c(=O)[nH]nc5c4cc3-c3ccccc3)cc2)CCC1
How it was run: as §1

[11] = compound: NCC(=O)Nc1ccc(-n2nc(C(F)(F)F)cc2-c2ccc3c(ccc4ccccc43)c2)cc1
How it was run: as §1

[12] = compound: O=C(CCCCCCC(=O)Nc1ccccc1)NO [vorinostat]
How it was run: as §1

[13] = compound: O=C(O)c1ccc2c(c1)nc(Nc1cccc(Cl)c1)c1ccncc12 [silmitasertib]
How it was run: as §1

[14] = compound: O=C1NC(=O)C(c2cnc3ccccn23)=C1c1cn2c3c(cc(F)cc13)CN(C(=O)N1CCCCC1)CC2
How it was run: as §1

[15] = compound: c1cn2cc(-c3ccc4cn[nH]c4c3)nc(Nc3ccc(N4CCOCC4)cc3)c2n1 [entospletinib]
How it was run: as §1

UniProt Q9H7Z7, sequence (Q9H7Z7 whole entry, looked up): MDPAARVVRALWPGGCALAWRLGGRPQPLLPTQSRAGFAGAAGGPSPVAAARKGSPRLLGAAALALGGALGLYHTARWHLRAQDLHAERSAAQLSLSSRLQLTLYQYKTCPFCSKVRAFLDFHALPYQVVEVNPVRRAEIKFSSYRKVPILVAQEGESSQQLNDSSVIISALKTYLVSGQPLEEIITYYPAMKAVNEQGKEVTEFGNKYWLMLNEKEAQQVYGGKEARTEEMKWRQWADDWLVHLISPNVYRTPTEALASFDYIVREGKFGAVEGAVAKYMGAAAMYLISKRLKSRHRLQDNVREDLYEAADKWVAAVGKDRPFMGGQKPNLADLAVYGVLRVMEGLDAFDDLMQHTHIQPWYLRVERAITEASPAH
UniProt Q8TD55, sequence (Q8TD55 whole entry, looked up): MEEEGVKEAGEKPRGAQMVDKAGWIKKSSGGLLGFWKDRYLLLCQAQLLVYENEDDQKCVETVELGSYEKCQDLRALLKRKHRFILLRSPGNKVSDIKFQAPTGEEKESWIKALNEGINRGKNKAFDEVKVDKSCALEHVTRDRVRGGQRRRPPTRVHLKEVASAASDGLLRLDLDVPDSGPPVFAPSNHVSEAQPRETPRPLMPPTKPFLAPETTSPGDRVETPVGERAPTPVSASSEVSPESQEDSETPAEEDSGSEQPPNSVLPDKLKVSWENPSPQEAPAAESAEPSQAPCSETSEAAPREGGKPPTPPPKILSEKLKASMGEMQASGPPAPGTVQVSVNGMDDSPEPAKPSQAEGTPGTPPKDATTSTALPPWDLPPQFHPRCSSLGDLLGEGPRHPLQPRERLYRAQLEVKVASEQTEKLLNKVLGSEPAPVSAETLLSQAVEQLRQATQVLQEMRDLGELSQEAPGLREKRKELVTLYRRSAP
UniProt Q8TCD6, sequence (Q8TCD6 whole entry, looked up): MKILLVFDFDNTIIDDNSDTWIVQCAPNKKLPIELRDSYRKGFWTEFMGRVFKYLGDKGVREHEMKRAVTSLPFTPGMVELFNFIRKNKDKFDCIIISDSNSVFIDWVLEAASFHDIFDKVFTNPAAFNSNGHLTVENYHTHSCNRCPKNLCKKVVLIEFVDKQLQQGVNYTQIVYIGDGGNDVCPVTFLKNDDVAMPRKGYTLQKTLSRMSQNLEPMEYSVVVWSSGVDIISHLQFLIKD
UniProt Q9Y244, sequence (Q9Y244 whole entry, looked up): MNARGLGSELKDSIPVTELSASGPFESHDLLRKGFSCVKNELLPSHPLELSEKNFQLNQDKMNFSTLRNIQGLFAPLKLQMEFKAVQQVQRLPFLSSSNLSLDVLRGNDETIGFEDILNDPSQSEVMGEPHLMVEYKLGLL
UniProt Q9H2H8, sequence (Q9H2H8 whole entry, looked up): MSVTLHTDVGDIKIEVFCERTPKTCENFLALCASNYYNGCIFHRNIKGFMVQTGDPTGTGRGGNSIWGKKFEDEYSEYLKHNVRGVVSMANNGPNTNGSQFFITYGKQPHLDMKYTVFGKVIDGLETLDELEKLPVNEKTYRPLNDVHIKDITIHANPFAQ
UniProt Q8IZ21, sequence (Q8IZ21 whole entry, looked up): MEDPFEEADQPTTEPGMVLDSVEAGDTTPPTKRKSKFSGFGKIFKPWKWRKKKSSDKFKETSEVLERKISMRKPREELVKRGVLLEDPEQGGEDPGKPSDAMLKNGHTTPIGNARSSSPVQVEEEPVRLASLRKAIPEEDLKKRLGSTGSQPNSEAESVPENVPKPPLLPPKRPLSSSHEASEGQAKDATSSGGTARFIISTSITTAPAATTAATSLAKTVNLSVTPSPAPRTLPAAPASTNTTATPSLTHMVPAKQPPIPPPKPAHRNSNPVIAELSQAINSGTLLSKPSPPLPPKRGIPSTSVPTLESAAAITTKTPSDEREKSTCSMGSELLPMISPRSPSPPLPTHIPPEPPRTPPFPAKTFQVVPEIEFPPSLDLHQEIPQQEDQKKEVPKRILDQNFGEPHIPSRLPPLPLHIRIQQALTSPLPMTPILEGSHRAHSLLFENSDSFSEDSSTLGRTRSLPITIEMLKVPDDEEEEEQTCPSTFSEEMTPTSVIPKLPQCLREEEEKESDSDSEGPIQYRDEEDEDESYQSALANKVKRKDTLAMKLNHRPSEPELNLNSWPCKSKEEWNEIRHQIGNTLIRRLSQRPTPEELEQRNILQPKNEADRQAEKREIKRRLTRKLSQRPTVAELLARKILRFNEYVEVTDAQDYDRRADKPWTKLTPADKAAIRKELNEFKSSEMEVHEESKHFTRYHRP
UniProt Q16816, sequence (Q16816 whole entry, looked up): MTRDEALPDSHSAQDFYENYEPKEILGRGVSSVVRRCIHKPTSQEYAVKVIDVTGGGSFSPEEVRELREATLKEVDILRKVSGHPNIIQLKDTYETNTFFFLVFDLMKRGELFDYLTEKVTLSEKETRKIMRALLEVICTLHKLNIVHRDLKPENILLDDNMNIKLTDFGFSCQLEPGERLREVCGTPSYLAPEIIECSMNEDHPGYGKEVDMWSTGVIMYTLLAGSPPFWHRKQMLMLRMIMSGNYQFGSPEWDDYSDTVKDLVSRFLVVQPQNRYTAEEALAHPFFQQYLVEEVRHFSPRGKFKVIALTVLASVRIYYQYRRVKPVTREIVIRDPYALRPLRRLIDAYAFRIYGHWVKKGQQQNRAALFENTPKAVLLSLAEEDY
UniProt P14314, sequence (P14314 whole entry, looked up): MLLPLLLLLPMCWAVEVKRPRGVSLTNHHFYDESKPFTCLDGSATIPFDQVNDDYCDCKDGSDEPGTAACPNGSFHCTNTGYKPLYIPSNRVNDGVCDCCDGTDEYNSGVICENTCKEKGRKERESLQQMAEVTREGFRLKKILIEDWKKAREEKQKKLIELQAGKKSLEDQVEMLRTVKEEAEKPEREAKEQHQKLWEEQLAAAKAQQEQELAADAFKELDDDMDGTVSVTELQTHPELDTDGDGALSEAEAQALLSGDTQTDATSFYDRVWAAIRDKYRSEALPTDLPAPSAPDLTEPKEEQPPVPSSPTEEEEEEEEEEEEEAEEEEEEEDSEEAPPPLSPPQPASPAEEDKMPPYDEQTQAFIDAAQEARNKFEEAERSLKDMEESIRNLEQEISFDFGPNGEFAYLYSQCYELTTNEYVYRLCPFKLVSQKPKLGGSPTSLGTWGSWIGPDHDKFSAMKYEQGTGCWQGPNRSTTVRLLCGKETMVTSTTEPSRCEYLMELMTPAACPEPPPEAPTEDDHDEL
UniProt Q9NVU0, sequence (Q9NVU0 whole entry, looked up): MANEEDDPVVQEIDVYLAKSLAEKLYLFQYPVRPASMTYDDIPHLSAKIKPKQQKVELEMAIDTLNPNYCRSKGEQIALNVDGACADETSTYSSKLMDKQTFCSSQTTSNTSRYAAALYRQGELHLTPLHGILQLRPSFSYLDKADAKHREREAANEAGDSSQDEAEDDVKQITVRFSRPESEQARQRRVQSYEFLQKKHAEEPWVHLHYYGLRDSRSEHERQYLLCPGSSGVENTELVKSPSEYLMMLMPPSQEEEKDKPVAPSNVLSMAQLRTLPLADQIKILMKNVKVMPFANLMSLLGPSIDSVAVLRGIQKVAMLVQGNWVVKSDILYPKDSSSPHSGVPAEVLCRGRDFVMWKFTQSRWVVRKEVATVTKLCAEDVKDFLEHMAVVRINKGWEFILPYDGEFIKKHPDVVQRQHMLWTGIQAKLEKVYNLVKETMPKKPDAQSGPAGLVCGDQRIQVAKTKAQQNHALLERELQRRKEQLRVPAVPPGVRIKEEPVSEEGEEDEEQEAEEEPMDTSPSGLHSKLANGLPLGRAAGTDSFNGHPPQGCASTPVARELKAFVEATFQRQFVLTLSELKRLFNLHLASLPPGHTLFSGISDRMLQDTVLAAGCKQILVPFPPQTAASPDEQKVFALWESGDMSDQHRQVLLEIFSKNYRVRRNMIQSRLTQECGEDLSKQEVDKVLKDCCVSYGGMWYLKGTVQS
UniProt P13861, sequence (P13861 whole entry, looked up): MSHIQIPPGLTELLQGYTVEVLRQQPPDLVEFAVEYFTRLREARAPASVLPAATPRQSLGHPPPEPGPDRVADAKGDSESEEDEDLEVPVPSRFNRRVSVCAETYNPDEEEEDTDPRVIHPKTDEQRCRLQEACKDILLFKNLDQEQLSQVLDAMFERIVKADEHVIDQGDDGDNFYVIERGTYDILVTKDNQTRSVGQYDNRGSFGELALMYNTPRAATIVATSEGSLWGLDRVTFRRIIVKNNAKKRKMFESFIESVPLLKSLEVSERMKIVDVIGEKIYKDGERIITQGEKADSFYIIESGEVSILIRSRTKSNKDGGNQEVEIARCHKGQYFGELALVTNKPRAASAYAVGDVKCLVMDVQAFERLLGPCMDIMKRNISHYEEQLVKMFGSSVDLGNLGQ
UniProt Q10713, sequence (Q10713 whole entry, looked up): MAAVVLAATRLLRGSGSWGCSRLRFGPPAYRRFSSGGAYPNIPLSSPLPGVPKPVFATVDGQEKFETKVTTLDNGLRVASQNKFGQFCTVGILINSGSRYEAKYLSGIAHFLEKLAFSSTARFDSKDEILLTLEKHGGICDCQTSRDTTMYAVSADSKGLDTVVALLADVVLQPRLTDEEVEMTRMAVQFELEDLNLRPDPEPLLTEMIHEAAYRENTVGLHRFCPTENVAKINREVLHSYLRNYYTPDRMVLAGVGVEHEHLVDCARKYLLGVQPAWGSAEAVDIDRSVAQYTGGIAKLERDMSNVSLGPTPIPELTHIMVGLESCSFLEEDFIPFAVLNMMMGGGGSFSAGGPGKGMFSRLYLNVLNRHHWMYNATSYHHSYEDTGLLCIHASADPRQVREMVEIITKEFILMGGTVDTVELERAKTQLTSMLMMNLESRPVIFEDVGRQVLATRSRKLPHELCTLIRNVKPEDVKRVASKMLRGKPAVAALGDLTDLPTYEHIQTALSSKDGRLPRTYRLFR
UniProt Q9BUL8, sequence (Q9BUL8 whole entry, looked up): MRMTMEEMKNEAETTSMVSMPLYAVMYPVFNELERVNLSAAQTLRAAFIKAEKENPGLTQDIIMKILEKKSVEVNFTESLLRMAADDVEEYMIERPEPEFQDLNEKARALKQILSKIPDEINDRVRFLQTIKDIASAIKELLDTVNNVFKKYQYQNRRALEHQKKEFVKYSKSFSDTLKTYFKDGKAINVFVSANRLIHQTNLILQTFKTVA

Target | log2 fold change [1] | log2 fold change [2] | log2 fold change [3] | log2 fold change [4] | log2 fold change [5] | log2 fold change [6] | log2 fold change [7] | log2 fold change [8] | log2 fold change [9] | log2 fold change [10] | log2 fold change [11] | log2 fold change [12] | log2 fold change [13] | log2 fold change [14] | log2 fold change [15]
PMPCA (UniProt Q10713) | 0.005 | 0.052 | 0.672 (active) | 0 | -0.017 | -0.041 | 0.187 | -0.013 | -0.009 | 0.003 | 0.031 | 0.033 | -0.044 | 0.003 | -0.019
PHACTR4 isoform 2 (UniProt Q8IZ21) | 0.005 | -0.004 | 0.022 | -0.016 | 0.012 | -0.017 | -0.015 | -0.006 | -0.002 | -0.027 | 0.025 | 0.014 | 0.01 | 0.009 | -0.024
PHOSPHO2 (UniProt Q8TCD6) | 0.003 | -0.013 | 0.024 | 0.038 | -0.033 | 0.03 | 0.068 | -0.036 | -0.004 | 0.013 | -0.051 | 0.181 | -0.002 | 0.001 | -0.116
PRMT8 (UniProt Q9NR22) | 0.007 | -0.021 | -0.039 | -0.01 | -0.023 | -0.057 | 0.036 | 0.034 | -0.023 | -0.056 | 0.067 | -0.157 | -0.018 | -0.017 | 0.002
PHKG1 isoform 2 (UniProt Q16816) | -0.049 | 1.01 (active) | -0.124 | -0.204 | -0.021 | -0.151 | -0.007 | 1.31 (active) | 0.043 | -0.181 | 0.053 | -0.342 | 0.259 | -0.123 | -0.002
PRKAR2A (UniProt P13861) | -0.036 | -0.051 | -0.065 | -0.016 | 0.017 | 0.02 | 0.025 | -0.198 | -0.037 | -0.011 | 0.005 | -0.037 | -0.008 | -0.06 | -0.035
PIP4K2C (UniProt Q8TBX8) | 0.169 | -0.015 | 0.047 | 0.298 | 0.029 | -0.095 | -0.012 | 0.035 | 0.033 | -0.085 | 0.021 | -0.07 | 0.425 (active) | 0.063 | 0.004
PPFIA2 (UniProt O75334) | -0.046 | 0.027 | -0.064 | -0.022 | 0.01 | -0.238 | -0.029 | 0.017 | 0.024 | -0.089 | 0.05 | -0.053 | -0.074 | 0.069 | -0.036
POLR3E (UniProt Q9NVU0) | 0.017 | -0.054 | -0.035 | -0.018 | 0.018 | -0.023 | 0.04 | 0.037 | 0.009 | -0.001 | -0.017 | -0.263 (active) | -0.023 | 0.027 | -0.004
POMP (UniProt Q9Y244) | 0.021 | 0.057 | 0.048 | 0.301 (active) | 0 | -0.054 | -0.046 | -0.007 | 0.039 | -0.002 | -0.016 | -0.028 | 0.05 | 0.014 | -0.12
PRKACA (UniProt P17612) | -0.055 | 0.638 (active) | 0.07 | 0.068 | 0.049 | 0.097 | -0.083 | 0.637 (active) | 0.273 | -0.038 | -0.114 | 0.007 | -0.02 | 0.033 | 0.03
PPIL3 (UniProt Q9H2H8) | 0.121 | 0.023 | -0.049 | 0.176 | -0.032 | 0.017 | -0.028 | -0.025 | -0.054 | -0.051 | 0.084 | -0.155 | -0.022 | 0.029 | -0.016
PI4K2A (UniProt Q9BTU6) | 0.009 | 0.03 | -0.036 | 0.207 (active) | -0.024 | 0.01 | -0.064 | 0.071 | 0.49 (active) | -0.004 | -0.006 | -0.005 | 0.074 | -0.009 | 0.001
PRKCSH isoform 2 (UniProt P14314) | -0.004 | 0.099 | 0.088 | 0.116 | 0.003 | -0.157 | -0.081 | -0.079 | 0.038 | -0.192 | -0.046 | 0.126 | -0.057 | -0.019 | 0.037
PICALM (UniProt H0YEH1) | -0.023 | -0.012 | -0.039 | -0.007 | -0.005 | -0.095 | 0.019 | 0.166 | -0.021 | -0.042 | -0.048 | 0.037 | -0.045 | -0.075 | -0.237
PTGES2 (UniProt Q9H7Z7) | 0.446 | -0.044 | 0.01 | -0.019 | 0.015 | -0.046 | -0.057 | -0.012 | -0.056 | -0.078 | -0.175 | -0.197 | 0.304 | 0.12 | 0.085
PUM1 isoform 3 (UniProt Q14671) | -0.072 | -0.012 | -0.027 | 0.03 | 0.016 | 0.01 | -0.057 | 0.004 | -0.021 | 0.028 | 0.027 | -0.192 | 0 | -0.004 | -0.009
PLEKHO2 (UniProt Q8TD55) | 0.207 | -0.237 | -0.096 | 0.118 | -0.039 | 0.062 | -0.192 | 0.068 | -0.071 | 0.873 (active) | 0.045 | -0.103 | 0.347 | -0.018 | 0.082
PDCD10 (UniProt Q9BUL8) | 0.006 | 0.121 | 0.077 | 0.03 | 0.013 | -0.053 | -0.005 | 0.114 | -0.018 | 0.004 | -0.009 | 0.158 | -0.001 | -0.037 | 0.011
